Only some compounds are listed: those with a hit (about 7.8% of all), similar ones and a draw of the others.
Marburg entry inh: blocks Marburg virus binding to or entry into cells; 1.8% of 300,000 active; Potency, µM (top dose mostly 37.8 µM), for inactives: at the top dose activity change, negative = inhibition, hits mostly inhibitors; Marburg virus pseudotyped entry inhibition, cell reporter; calls by dose curve; tested in HEK293 cells; note: potency is the fitted concentration of half-maximal effect
VACV Venus inh: inhibitors of vaccinia virus (Venus reporter). Vaccinia virus Venus reporter expression, fluorescence. Potency, µM (highest dose often 36.5 µM), for inactives: top-dose activity change, negative = inhibition, most hits filed as inhibitors. 0.46% of 330,000 active. AID 720580; calls by dose curve; tested in A549 cells; note: potency is the fitted concentration of half-maximal effect; nearly all actives have a fitted effect of over 30% in size
HCV inhibitor: inhibitors of hepatitis C virus infection | Potency, µM (top dose mostly 41.8 µM), without a hit: at the highest dose activity change, negative = inhibition, hits mostly inhibitors | Huh7.5.1 HCVcc-Cre infection, luciferase reporter, 44 h | AID 651820 | 3.4% of 340,000 active; active = well fitted inhibition curve with a large enough effect; inconclusive = small, poorly fitted or top-dose-only effect, or another doubt; inactive = no such curve, though single readings can be large or run the other way; note: potency is the fitted concentration of half-maximal effect
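Reporter virus HCVcc-Cre (~0.5 moi) infects cells exposed to compound; seeding density 1,000 cells/well with 4 h settling beforehand. Luminescence, 15 sec read, taken 44 h post-infection following a 15 min RT substrate incubation.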
Lassa entry inh: Lassa virus entry inhibition. Lassa virus pseudotype entry inhibition, cell reporter. Potency, µM (series often up to 37.9 µM), for inactives: top-dose activity change, negative = inhibition, actives largely listed as inhibitors. 1.2% of 300,000 active. AID 540256; calls by dose curve; tested in HEK293 cells; note: potency is the fitted concentration of half-maximal effect; nearly all actives have a fitted effect of over 50% in size
HCMV antiviral: blocks human cytomegalovirus replication | HFF cells, HCMV-luciferase reporter, 72 h; active compounds read low | activity change, negative = inhibition, % at 57.5 µM | 4.5% of 410,000 active | AID 1259415; in the data active = activity change below about -60%; inconclusive = no clear call, values can overlap the other calls; inactive = above about -39%
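Human foreskin fibroblasts infected with luciferase-reporter HCMV at MOI 1 PFU/cell, compounds at two doses. Luciferase measured 72 h post infection; normalized to buffer-only basal and Salinomycin (10uM) controls.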
VACV mCherry inh: inhibitors of vaccinia virus infection (mCherry reporter signal); Vaccinia virus mCherry reporter infection, fluorescence; Potency, µM (titrated, usually from 36.5 µM), without a hit: at the highest dose activity change, negative = inhibition, usual class: inhibitors; 0.63% of 310,000 active; calls by dose curve; tested in A549 cells; note: potency is the fitted concentration of half-maximal effect; nearly all actives have a fitted effect of over 35% in size
* marks the source's active call; other numbers are inactive results; i = inactive; ? = inconclusive; . = no result given; [ ] = dose if it differs, or a comment. % is set by controls: 0 for no effect and ±100 for the full control effect.

SMILES	Marburg entry inh	VACV Venus inh	HCV inhibitor	Lassa entry inh	HCMV antiviral	VACV mCherry inh
COc1ccc(Cn2c(O)cc(=O)[nH]c2=O)cc1	18.1%	-6.7%	12.0%	-1.1%	-87.8*	i
CN(C)C(CNC(=O)c1ccc(-c2ccccc2)cc1)c1ccccc1 (stereo not given)	11.2µM*	-12.8%	?	-21.8%	-1.7	-22.3%
CCOc1ccccc1NC(=O)Cn1c(=O)n(Cc2ccco2)c(=O)c2cccnc21	-2.9%[46.1 µM]	-1.2%	.	.	-1.7	-8.5%
COc1ccc(NS(=O)(=O)c2ccc(-c3cnc(C4CC4)o3)cc2)cc1OC	.	.	?	.	-73.6*	.
CCOC(=O)CCC(NC(=O)CC(=O)NC(CCC(=O)OCC)C(=O)OCC)C(=O)OCC (stereo not given)	.	.	9.1%	.	-95.7*	.
Cc1nonc1C(=O)N/N=C/c1ccncc1	.	-6.6%	4.7%	.	14.0	i
O=C(Cc1ccc(F)cc1)N/N=C/c1ccccn1	-3.0%	.	6.4%	-0.5%	-20.9	.
C/C(=N\NC(=O)c1cc(C2CC2)nc2ccccc12)c1ccc(O)cc1O	?	-24.4%	6.31µM*	?	-60.6*	?
Cc1cc(C)nc(NCCCc2ccccc2)n1	-5.9%	-10.4%	0.8%	-1.6%	-14.6	-18.8%
Oc1c(C(c2ccccc2Cl)N2CCCC2)ccc2cccnc12 (stereo not given)	.	?	10µM*	.	-5.2	?
CCc1ccc(-n2c(CCC(=O)O)ccc2-c2ccc(F)cc2)cc1	3.7%[46.1 µM]	-1.1%	.	-0.9%[46.1 µM]	22.0	3.3%
COc1ccccc1C1CN(Cc2cccc(O)c2)Cc2ccccc2O1 (stereo not given)	.	-24.0%	.	.	.	-25.9%
COc1c(O)ccc(C2NC(=O)NC(C)=C2C(=O)Nc2ccccc2C)c1[N+](=O)[O-] (stereo not given)	-14.2%[46.1 µM]	7.9%	6.9%	3.7%	-63.1*	-6.1%
CCc1ccc(-c2cc(C)no2)cc1S(=O)(=O)N1CCN(c2ccc(F)cc2)CC1	.	.	5.01µM*	.	?	.
CCCC(=O)NCC1(N(C)C)CCCCC1	34.6%[46.1 µM]	10.4%	.	?	18.8	-13.0%
CN(C)/C=N/c1c(C#N)cnn1-c1ccccc1	-0.1%	-14.4%	-7.8%	-4.9%	96.9	i
COc1ccc(-n2c(=S)[nH]c3cc(C(=O)Nc4ccc(C)c(F)c4)ccc3c2=O)c(OC)c1	?	?	11.2µM*	?	-76.1*	i
Cc1ncc2c(c1CNC(=O)c1ccc3c(c1)OCO3)CCN(C(=O)c1coc3c1C(=O)CCC3)C2	.	2.2%	.	.	.	-7.0%
CCC(C)NC(=O)c1cc2c(Cl)nc3ccc(C)cc3c2s1 (stereo not given)	?	-11.0%	.	-22.5%[46.1 µM]	-11.0	-9.4%
Cc1cccc(N2CCN(C(=O)CSCc3ccc(F)cc3)CC2)c1C	.	-17.7%	.	4.3%[46.1 µM]	-26.7	-10.6%
Cc1ccccc1C(=O)NC(C)c1nnc2n1CCN(Cc1ccccc1F)CC2 (stereo not given)	.	0.0%	.	.	.	i
O=[N+]([O-])c1ccc(/C=N/Nc2ncccc2[N+](=O)[O-])s1	16.8%[46.1 µM]	-17.3%[7.34 µM]	-9.3%	9.2%	?	?
Cc1ccc(NC(=O)c2cc(CC(C)C)nc3ccccc23)cc1	?	-2.6%	?	-18.9%[46.1 µM]	-69.8*	4.5%
Cc1ccc(N(C(=O)c2csnn2)C(C(=O)NC2CCCCC2)c2ccco2)cc1 (stereo not given)	?	-17.5%	-8.8%	?	-61.5*	-17.9%
CCCOC(=O)CSC1=C(C#N)C(c2ccccc2Cl)CC(=O)N1 (stereo not given)	.	-14.9%	31.6µM*	.	-7.6	-28.1%
SMILES	Marburg entry inh	VACV Venus inh	HCV inhibitor	Lassa entry inh	HCMV antiviral	VACV mCherry inh
COC(=O)C1=C(C)N(CCc2cc(OC)c(OC)c(OC)c2)C(=O)NC1c1ccc(Br)cc1 (stereo not given)	2.2%[14.2 µM]	.	.	-3.0%[14.3 µM]	.	.
CC1CCN(S(=O)(=O)c2ccc3ncn(CC(=O)Nc4ccccc4C(F)(F)F)c(=O)c3c2)CC1	0.2%[46.1 µM]	-8.1%	.	0.9%[46.1 µM]	-4.9	-4.4%
CC(=O)c1cccc(Nc2ncnc3c2cnn3-c2cccc(Cl)c2)c1	.	-8.0%	.	22.4%[46.1 µM]	17.7	-18.8%
O=[N+]([O-])c1ccc(N/N=C/c2ccc[nH]2)cc1	?	?	1µM*	?	?	5.01µM*
CCCC(=O)NC(c1ccc(OCC)cc1)c1ccc(OC)c(OC)c1 (stereo not given)	-24.0%	-1.6%	-12.3%	-2.4%	-36.6	-14.2%
Cc1ccc(C(=O)N2CCN(c3ccc(NC(=S)NC(=O)c4cccs4)cc3)CC2)cc1	7.94µM*	-27.7%	2.24µM*	?	-74.1*	?
COC(=O)c1cc2c(-c3ccccc3)c(C)c3ccccn3c-2c1C(=O)OC	?	18.8%	?	?	-34.5	.
CC(C)CCOc1ccc(Cn2c(=O)sc3ccccc32)cc1	7.2%[46.1 µM]	-5.9%	.	-3.8%[46.1 µM]	4.1	-1.2%
CCc1ccccc1NC(=O)N1CC(C)Sc2ccccc21 (stereo not given)	.	-9.1%	.	11.2%[46.1 µM]	0.0	-4.1%
COc1ccc(Cl)cc1NC(=O)c1c(NCc2ccc(C)o2)sc2c1CCCCC2	.	-2.2%	.	15.8%[46.1 µM]	17.0	-16.0%
Cc1ccc(C(C)NC(=S)NC2CCCCC2)c(C)c1 (stereo not given)	.	.	?	.	-77.7*	.
Cc1nc2[nH]c(=S)[nH]c2c(=O)[nH]1	15.2%[46.1 µM]	-15.9%	19.4%	9.2%[46.1 µM]	-64.0*	i
CCC1(CC)C(=O)NC(=O)NC1=NCCc1ccc(O)cc1	10.6%	0.8%	-9.3%	4.2%	-68.0*	.
CCN(CC(=O)Nc1ccccc1C(F)(F)F)C(=O)Cc1ccccc1	24.5%[46.1 µM]	5.8%	24.0%	3.3%[46.1 µM]	20.5	-1.7%
CNC(=O)c1c(NC(=O)c2ccco2)sc2c1CCC2	.	.	11.2µM*	.	0.1	.
CCC(=O)Nc1nnc(SCC(=O)Nc2ccc3c(c2)OCCO3)s1	-1.2%	-4.7%	-15.6%	13.3%	48.0	i
COC(=O)Cc1c(O)ccn(CCc2c[nH]c3ccc(OC)cc23)c1=O	3.4%[46.1 µM]	5.1%	7.0%	9.3%[46.1 µM]	-73.1*	i
Cc1ccc(C(=O)N/N=C\c2ccc[nH]2)cc1[N+](=O)[O-]	4.47µM*	-17.7%	4.47µM*	8.91µM*	-6.7	-28.9%
CCc1ccccc1NC(=O)c1nnn(CC(=O)Nc2c(C)cc(C)cc2C)c1N	-6.8%[46.1 µM]	8.9%	.	-10.7%[46.1 µM]	-14.1	2.3%

High-throughput results from PubChem BioAssay.
